Assay results taken from PubChem BioAssay AID1346428 (National Center for Advancing Translational Sciences (NCATS), 2018).
In all, about 48,000 compounds went through this assay and about 1,200 (2.5%) were called active. Inconclusive results (about 2%) are left out.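 How the source made its calls: active means activation of at least 60% and not above a set upper limit (about 1 call in 100 departs from these limits); inconclusive means activation of 40% to 60%, or above that upper limit; inactive means activation under 40%.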 The list comes from a sample in which actives are over-represented; it also holds similar structures and randomly drawn compounds.

The molecules below were run against Probable G-protein coupled receptor 32 (Homo sapiens) (UniProt O75388) (assay: qHTS for Agonists of Human Resolvin D1 Receptor DRV1). Settings: CHO-K1 GPR32 beta-arrestin PathHunter luminescence, 90 min; at 76.9 µM; stronger effect = higher value; zero percent set by DMSO-only wells.
Probable G-protein coupled receptor 32 (Homo sapiens), sequence (O75388 whole entry, looked up): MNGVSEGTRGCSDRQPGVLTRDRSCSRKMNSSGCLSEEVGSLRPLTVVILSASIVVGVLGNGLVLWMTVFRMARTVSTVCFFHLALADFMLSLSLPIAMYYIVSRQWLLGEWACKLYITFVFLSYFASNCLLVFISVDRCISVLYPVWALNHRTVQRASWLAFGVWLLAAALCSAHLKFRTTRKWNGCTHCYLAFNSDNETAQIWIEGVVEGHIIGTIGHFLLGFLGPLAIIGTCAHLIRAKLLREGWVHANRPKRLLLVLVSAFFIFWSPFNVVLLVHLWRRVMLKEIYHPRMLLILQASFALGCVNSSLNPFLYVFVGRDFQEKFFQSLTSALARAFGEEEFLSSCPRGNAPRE
Excerpt: Endogenous resolution of inflammation is known to be transduced through various GPCRs and their natural mediators of lipid nature. Resolvin D1 (RvD1) is one of the active players in resolution of acute inflammation through regulation of anti-inflammatory pathways; it is known to enhance phagocytosis of human macrophages, limits neutrophils infiltration, etc. […] The search for GPR32-activating small molecules with anti-inflammatory effects similar to its natural omega-3 derivative ligand in order to use them as research tools for further studies of inflammation and its resolution was the goal of this screening project. For primary screening assay, we used CHO-K1 GPR32 beta-arrestin cell line (DiscoveRx, #93-0321C2A) and the PathHunter(R) beta-Arrestin Assay (DiscoveRx) which measures recruitment of beta-arrestin to the GPR32 and generates chemiluminescent signal. These engineered cells stably transfected with GPR32 co-express GPR32-fused small 42-amino acid fragment of beta-Gal called ProLinktrade mark, and […] -tagged beta-Arrestin fusion protein. When GPR32 is activated by a ligand, it stimulates binding of beta -Arrestin to ProLink-tagged GPR32, and two parts of beta-Gal complement forming a functional enzyme. Upon substrate (PathHunter(R) Detection reagent) addition, beta-Gal hydrolyzes it and generates a chemiluminescent signal.
The cells were thawed and plated in thawing media containing F-12 HAM (Invitrogen, #11765-054), 10% FBS (Invitrogen, #10082), 1x Glutamine, and 1x Pen/Strep onto the 175-mm flask for 24 hours. Then, thawing media was replaced with Growth media which contains 800microg/mL Geneticin (Invitrogen, #10131) and 300microg/mL Hygromycin B (Invitrogen, #10687) in addition to described above. For the assay, the cells were harvested at ~80% confluent stage with Cell Dissociation buffer (Gibco, #13151), and seeded at 2,500 cells/ 3microL/well in assay media (PathHunter(R) Cell Plating Reagent, DiscoverX, #93-0563R1B) using MultiDrop Combi dispenser (Thermo Scientific, Logan, UT) onto white solid bottom tissue culture-treated 1536-well plates (Greiner # 789173-F) and allowed to attach overnight at 37 degrees C, 95% humidity, 5% CO2, . Next, 23nL/well of compound solutions in DMSO were added with a Pin Tool (Kalypsis, San Diego, CA) to the assay plates. As the basal control (EC0), 23 nL/well of DMSO was used on each plate. The cells were incubated in the presence of compounds or DMSO for 90 minutes at 37 degrees C, 5% CO2. Subsequently, 1.5microL/well of PathHunter(R) Detection Reagent prepared per the manufacturer's instructions was added to the assay plates with BioRAPTR FRDtrade mark dispenser (Beckman Coulter, San Francisco, CA) and incubated for 1 hour at ambient temperature prior to the measurement of the luminescent signal on ViewLux(R) uHTS Microplate Imager (Perkin Elmer, Waltham, MA).

activation, active:
CN(CC(=O)Nc1cccc(C(F)(F)F)c1)S(=O)(=O)c1cccs1 67.5%
CC1=C(c2ccc(C)cc2)S(=O)(=O)NC1=NCCCN1CCN(c2cc(C)ccc2C)CC1 84.3%
O=C(Nc1nnc(S(=O)(=O)N2CCCCCC2)s1)c1cccc(Br)c1 115%
Cc1ccc(OCC(=O)Nc2ccc(Cl)c(-c3nc4ccccc4[nH]3)c2)cc1C 70.6%
Cc1oc2ccc(O)c(CN3CCCCC3)c2c1C(=O)Nc1cccc(C(F)(F)F)c1 106%
CCC1CCCCN1Cc1c(O)ccc2c(=O)c(Oc3ccccc3Cl)c(C(F)(F)F)oc12 (stereo not given) 102%
Cc1nn(Cc2ccc(F)cc2)c(C)c1NC(=O)c1cc(CC(C)C)on1 86.4%
Cc1ccc(/C=C(\C#N)C(=O)Nc2cc(C)ccc2C)cc1 98.1%
CCN(CC)CCNC(=O)c1cc2c(=O)oc3ccc(C)cc3c2s1 67.3%
CC(C)Oc1ccc(NC(=O)c2cc3ccccc3o2)cc1 63.5%
CCC(=O)N1CCc2cc(S(=O)(=O)NC(CC(C)C)C(=O)NCCc3cccc(C)c3)ccc21 (stereo not given) 64.6%
COc1cccc(-c2nnc3n(CCc4ccccc4)c(=O)c4ccccc4n23)c1O 77.1%
COc1ccc(-c2noc(CCC(=O)N(C)c3ccccc3C)n2)cc1 107%
O=S(=O)(Nc1ccc2nc(-c3cccc(Cl)c3)oc2c1)c1ccccc1 93.4%
O=C(Nc1nnc(S(=O)(=O)N2CCOCC2)s1)c1cccc(Br)c1 93.4%
Cc1csc2nc(COc3ccc(NC(=O)COc4ccccc4)cc3)cc(=O)n12 63.9%
COc1ccc(CCC(=O)NCCc2csc(-c3ccc(Cl)cc3)n2)cc1 65.3%

activation, inactive:
CCn1cc(C(=O)N2CCN(c3cc(Cl)ccc3C)CC2)c(=O)c2cc(S(=O)(=O)N3CCCC3)ccc21 -4.63%
COc1cccc(Cn2c(SCc3ccc(C(=O)N4CCCCC4)cc3)nc3ccncc32)c1 30.7%
Cc1ccc(C)c(N2CCN(C(=O)Cn3nc(C)c4sc5ccccc5c4c3=O)CC2)c1 -8.71%
CCOc1ccc(N(CC)C(=O)c2cc3c(=O)oc4ccccc4c3s2)cc1 21.3%
COc1ccc(OCCCn2c(C3CC(=O)N(c4ccc(F)cc4)C3)nc3ccccc32)cc1 (stereo not given) 1.68%
CCOC(=O)c1ccc(N2C(=O)c3n[nH]c(C)c3C2c2ccc(O)c(OC)c2)cc1 (stereo not given) 21.2%
COc1ccc(CC(=O)Nc2ccc(-c3nc4ccccc4s3)c(C)c2)cc1 27.8%
Cc1ccc(C)c(Oc2c(C(F)(F)F)oc3c(CN4CCN(C)CC4)c(O)ccc3c2=O)c1 -14.3%
Cc1c(C)n(Cc2ccc(Cl)cc2)c2ccc(C(=O)N3CCN(c4ccccc4F)CC3)cc12 -26.9%
CC(C)(C)OC(=O)N1CCC(c2c(C(=O)Nc3ccc4c(c3)OCO4)cnn2-c2ccccc2)CC1 3.59%
COc1ccc(NC(=O)CCc2nnc3n(CC(C)C)c(=O)c4ccccc4n23)cc1OC 10.7%
COc1ccc(CCC(=O)NCc2ccc3c(c2)CCN3C(=O)c2ccc(F)cc2)cc1 -17.6%
Cc1ccc(NC(=O)c2nc(S(=O)(=O)Cc3cccc(C)c3)ncc2Cl)cc1 -21.8%
Cc1ccc(NC(=O)C(Cc2ccccc2)NS(=O)(=O)c2ccc3c(c2)oc(=O)n3C)cc1C (stereo not given) 4.78%
CCc1cccc(CC)c1NC(=O)Cn1c(=O)c(-c2cc(C)ccc2NC(C)=O)nc2ccccc21 -6.44%
O=C(c1cnn(-c2ccc(F)cc2)c1-n1cccc1)N1CCN(c2ccc(F)cc2)CC1 19%
COc1cc(CNCCSc2nnnn2C)ccc1OCc1c(F)cccc1Cl 14.1%
Cc1cc(F)ccc1NC1(c2ccccc2)C(=O)c2ccccc2C1=O -74.1%
CC(=O)c1ccc(N2CCN(C3C(=O)c4ccccc4N3C(C)=O)CC2)cc1 (stereo not given) -28.3%
CCOC(=O)c1c(C)[nH]c(CCC(=O)NCCCN2CCN(c3cccc(Cl)c3)CC2)c1C 3.48%
CSc1ccc(CCNC(=O)c2ccc3c(c2)nc2n3CCOC2)cc1 -8.85%
Cc1ccc(S(=O)(=O)N2CCCc3cc(NS(=O)(=O)c4cc(C)ccc4C)ccc32)cc1 -16.6%
COc1ccc(NC(=O)CSc2nc3ccccc3n2CC(=O)N2CCCCC2C)cc1 (stereo not given) -15.6%
CCCC12CN3CC(C)(CN(C1)C3c1ccccc1Cl)C2=O (stereo not given) -8.25%
O=C(CC1Oc2ccc(Cl)cc2NC1=O)NCc1ccccc1 (stereo not given) -14.9%
COc1ccc(OC)c(NC(=O)CSc2nc3ccccc3nc2N2CCCCC2)c1 -20.5%
Cc1cccc(NC(=O)Cn2nc(-c3ccc(Cl)cc3)c3ccccc3c2=O)c1 -2.07%
CC1=C(c2ccc(Cl)cc2)S(=O)(=O)N=C1N1CCN(c2cc(C)ccc2C)CC1 -14.2%
COc1ccc(C(=O)Nc2ccc(-n3nncc3-c3ccccc3)cc2)cc1OC -15.2%
CC(C)CC(=O)Nc1nnc(S(=O)(=O)N(C)c2ccc(Cl)cc2)s1 -5.88%
COc1cccc(CNc2nccn(-c3ccc(OC)c(OC)c3)c2=O)c1 -0.901%
Cn1c(=O)sc2cc(NS(=O)(=O)c3ccc(C(C)(C)C)cc3)ccc21 -13.3%
O=C(Nc1cc(C(F)(F)F)ccc1Cl)c1cc2nc(-c3ccc4c(c3)OCO4)cc(C(F)(F)F)n2n1 -10.2%
CCc1ccccc1NC(=O)N1CCC2(CC1)Oc1ccccc1C(=O)N2Cc1ccccc1F -16.7%
O=c1c2ccccc2n(Cc2cccc(Cl)c2)c(=O)n1Cc1ccccc1 -10.4%
Cc1ccc(Oc2c(C(F)(F)F)oc3c(CN4CCCCC4)c(O)ccc3c2=O)cc1 -34.2%
COc1ccccc1CNc1nccn(-c2ccc(F)cc2)c1=O 30.2%
O=C(CCS(=O)(=O)c1ccc2c(c1)NC(=O)CO2)Nc1cccc(C(F)(F)F)c1 13.3%
Cc1ccc(-c2cnc(NCc3ccc(C(C)C)cc3)n2C)cc1 -44.5%
CCc1ccc(NC(=O)Cn2c(=O)n(CCC(=O)NCc3ccc4c(c3)OCO4)c(=O)c3ccccc32)cc1 -4.89%
COc1ccccc1NC(=O)Cn1cnc2ccc(S(=O)(=O)N3CCC(C)CC3)cc2c1=O 14.7%
Cc1ccc(NC(=O)c2ccc(CN3CC(=O)N4CCCCC4C3=O)cc2)c(Cl)c1 (stereo not given) -8.29%
CC1CCCCN1Cc1c(O)ccc2c(=O)c(-c3cccc(Cl)c3)c(C(F)(F)F)oc12 (stereo not given) -11.7%
COc1cccc(CNC(=O)Cn2ncn3c(cc4ccccc43)c2=O)c1 -1.19%
C=Cc1ccc(Cn2c(C(=O)OC)cc3sc(C)cc32)cc1 -21.6%
COc1ccc(CNC(=O)CCc2c(C)nn(-c3ccc(N4CCCC4)nn3)c2C)cc1 -8.15%
Cc1ccccc1OCC(=O)Nc1nnc(S(=O)(=O)N2CCCC2)s1 5.36%
COc1ccc2cc(-c3nc(Cl)c4c5c(sc4n3)CC(C)CC5)c(=O)oc2c1 (stereo not given) -14.3%
Cc1ccc(C)c(N2CCN(C(=O)Cc3c(C(=O)O)c(C)cn3C)CC2)c1 -4.29%
O=C(Nc1ccccc1Br)c1cc(CN2CCCC2)on1 -9.24%
CCC(=O)N1CCc2cc(Br)cc(S(=O)(=O)CCC(=O)N3CCN(c4ccc(F)cc4)CC3)c21 1.23%
O=C(Nc1nnc(S(=O)(=O)N2CCCc3ccccc32)s1)c1cccc(F)c1 45.3%
O=C(Nc1cccc(-c2nc3ccccc3o2)c1)c1cccc(Br)c1 -18.9%
Cc1cccc(CNS(=O)(=O)c2ccc(-c3cnc(C4CC4)o3)cc2)c1 -14.5%
CCC(C)c1ccc2oc(-c3ccc(NC(=O)c4cc5ccccc5o4)cc3)nc2c1 (stereo not given) -0.177%
CCOc1ccc(C2CC(=O)c3c([nH]c(C(=O)OCc4ccccc4)c3C)C2)cc1 (stereo not given) 49.1%
CC(Nc1ccc(-c2nc(-c3ccco3)no2)cc1[N+](=O)[O-])c1ccccc1 (stereo not given) -14.5%
Cc1ccc(N(CC(=O)Nc2cc(C)cc(C)c2)S(=O)(=O)c2cccc3nonc23)cc1 -3.71%
COc1ccc(NC(=O)Cn2c(=O)cc(C)c3c(C)nn(-c4cccc(Cl)c4C)c32)cc1OC -11.5%
CCCCC12CN3CC(C)(CN(C1)C3c1ccc(O)c(OC)c1)C2=O (stereo not given) -20.2%
COc1ccc(-c2onc(C)c2C)cc1S(=O)(=O)NCCc1ccccc1 3.28%
CCOC(=O)c1ccc(CN(Cc2ccccc2)S(=O)(=O)c2ccc(Cl)cc2)cc1 -16.7%
CCOCCn1ccc2c(OCC(=O)NCc3ccc(C)cc3)cccc2c1=O -7.09%
COc1ccc(-c2c(C)c3ccc(O)c(CN4CCCC4)c3oc2=O)cc1OC -5.21%
CN1CC[C@H](c2c(O)cc(O)c3c(=O)cc(-c4ccccc4Cl)oc23)[C@H](O)C1 -16.5%
O=C(NCCc1ccccc1)c1ccc2c(c1)N(Cc1ccc(F)cc1)C(=O)c1ccccc1S2(=O)=O -31.8%
CCOC(=O)c1ccc(NC(=O)c2nc(SCc3ccc(F)cc3)ncc2Cl)cc1 -27.7%
CCOc1ccccc1NC(=O)Cn1c(=O)n(Cc2ccccc2)c(=O)c2c(C)c(C(=O)N(C)C)sc21 -24.5%
